The source of these data is ChEMBL document CHEMBL3988442, “University of Dundee, Small-Polar-MMV Screening Library” (2021).

Structures are written as SMILES.

This assay addresses T1, Arginase-2, mitochondrial (Homo sapiens) (UniProt P78540).
T1 sequence (whole entry): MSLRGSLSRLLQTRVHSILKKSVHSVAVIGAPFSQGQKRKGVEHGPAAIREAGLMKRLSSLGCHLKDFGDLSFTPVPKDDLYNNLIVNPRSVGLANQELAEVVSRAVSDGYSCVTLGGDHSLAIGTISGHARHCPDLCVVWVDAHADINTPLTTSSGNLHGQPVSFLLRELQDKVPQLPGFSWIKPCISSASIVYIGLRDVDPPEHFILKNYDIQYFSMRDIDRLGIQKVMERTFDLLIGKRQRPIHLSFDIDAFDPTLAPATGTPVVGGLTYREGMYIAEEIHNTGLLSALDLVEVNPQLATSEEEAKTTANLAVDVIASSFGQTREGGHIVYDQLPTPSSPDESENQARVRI
Nature of the assay: in vitro enzyme assay to detect the production of urea directly proportional to the activity of Arginase II. Also on record: scale not given: in the data most compounds retested in dose-response had high values. Particulars: 30 µM. It is filed as functional.
`O=C(c1coc(CN2CCN(c3ccccc3F)CC2)n1)N1CC=CC1`: the Percent Effect was determined as 5.95%. The value for `N#Cc1ccc(OCC(O)CN2CCN(c3nccs3)CC2)cc1` (stereo not given) was 5.95%; that for `Cc1cnc(C(=O)N2CCCC(c3nccn3Cc3cscn3)C2)cn1` (stereo not given) was -5.95%. Regarding `Cc1ccc([C@@H]2CN(S(=O)(=O)c3cc(C)ccc3F)C[C@H]2N(C)C)cc1`, the Percent Effect came out at 2.7%. Take `COc1ccccc1Oc1ncccc1CNC(=O)[C@@H](N)[C@@H](C)O`: the Percent Effect came out at 3.78%. On to `CN(Cc1ccco1)[C@@H]1CN(CC2CCOCC2)C[C@@H]2CCCO[C@@H]21`, for which the Percent Effect was determined as 7.03%. On to `O=C(COC1CCCC1)N1CCCC1c1noc(C2CC2)n1` (stereo not given), for which the Percent Effect was determined as 5.95%. For the molecule `Cc1nc(N2CCN(C(=O)NCc3cscn3)CC2)sc1C`, the Percent Effect was determined as 5.95%.

In the case of `CC1=Nc2c(c(=O)[nH]n2C2CCOCC2)C(c2cccc(O)c2)S1` (stereo not given), the Percent Effect was 2.7%.

With `COc1ccc(C(=O)N2C[C@@H](C(=O)O)[C@H](c3cccc(F)c3)C2)c(O)c1`, the Percent Effect turned out to be 7.03%. For the molecule `CC(C)CNC(=O)c1cc(Br)c2c(c1)OCCO2`, the Percent Effect amounted to 3.78%. For `Cc1ccc(-c2nc(CN3CC(n4nc(C)cc4C)C3)no2)cc1`, the Percent Effect turned out to be 3.78%. With `O=c1[nH]c2c(c(=O)n1C1CCCCC1)CCC2NCc1ccccc1` (stereo not given), the Percent Effect was determined as 9.19%. In the case of `CNC(=O)[C@H]1C[C@@H]2CN(C(=O)c3ccsc3)C[C@@H]2N1S(C)(=O)=O`, the Percent Effect came to 8.11%. The value for `OC(CN(Cc1ccccc1)Cc1cscn1)c1cccs1` (stereo not given) was 8.11%.

`COc1ccc2c(c1)OCC(CNC(=O)c1cc(C(C)C)on1)C2` (stereo not given): the Percent Effect came out at 2.7%. Consider `Cc1nsc(N2CCCN(C(=O)NCc3cc(C)on3)CC2)n1`, for which the Percent Effect was determined as 8.11%. With `CCn1c(NCc2cccnc2)nc2c(C)nn(C)c2c1=O`, the Percent Effect stood at 3.78%. Turning to `CNC(=O)[C@H]1C[C@@H]2CN(C(=O)c3ccncc3)C[C@@H]2N1S(C)(=O)=O`, the Percent Effect worked out at 4.87%.

On to `CNC(=O)[C@H]1C[C@@H]2CN(C(=O)c3occc3C)C[C@@H]2N1S(C)(=O)=O`, for which the Percent Effect was 2.7%.

For the molecule `O=C(NCc1ccncc1)N(Cc1ccc(F)cc1F)C1CC1`, the Percent Effect is 3.78%. `CCOCCCNC(=O)c1cc(Br)c2c(c1)OCCO2`: the Percent Effect stood at 0.54%. The value for `COc1ccc2c(c1)OCC(CNC(=O)c1cc[nH]c1C)C2` (stereo not given) was 8.11%; that for `CS(=O)(=O)NCCC(=O)N1CCCC1c1noc(C2CC2)n1` (stereo not given) was 11.3%. In the case of `CNC(=O)[C@H]1C[C@@H]2CN(C(=O)c3ccc(C)o3)C[C@@H]2N1S(C)(=O)=O`, the Percent Effect was determined as 1.62%. As for `Cc1cccc(NC2CCc3c2[nH]c(=O)n(C2CCCCC2)c3=O)c1C` (stereo not given), the Percent Effect is -0.54%. With `Cc1noc(C)c1CN1C[C@@H](N(C)Cc2ccco2)[C@H]2OCCC[C@H]21`, the Percent Effect was 7.03%.

On to `CN(Cc1ccccn1)C1CC2(CCN(Cc3ccccn3)CC2)C1`, for which the Percent Effect was -16.8%. `Cc1nn(C)c2c(=O)n(C(C)C)c(NCCc3ccccc3)nc12`: the Percent Effect was 8.11%. On to `Cc1nc(NCC2CC2)nc2c1COCC21CCN(CC(=O)N(C)C)C1` (stereo not given), for which the Percent Effect came out at 4.87%.

Turning to `Cc1ccc(CCNC(=O)N2CCC(Cc3cnn(C)c3)C2)cn1` (stereo not given), the Percent Effect came to 7.03%. Consider `CN(Cc1cccnc1)C1CC2(CCN(Cc3cccnc3)CC2)C1`, for which the Percent Effect is -12.4%. For the molecule `Cc1nnsc1C(=O)N1CCCC(c2nccn2Cc2cscn2)C1` (stereo not given), the Percent Effect was -2.7%.

`CN(Cc1ccco1)[C@@H]1CN(Cc2cnn(C)c2)[C@@H]2CCCO[C@H]12`: the Percent Effect came to 2.7%. Consider `CN(Cc1ccncc1)C1CC2(CCN(Cc3ccccn3)CC2)C1`, for which the Percent Effect turned out to be 5.95%.

On to `CCOCCNC(=O)c1cc(Br)c2c(c1)OCCO2`, for which the Percent Effect was 9.19%. On to `CC(=O)N[C@@H](C)C(=O)NCc1cccnc1Oc1ccccc1F`, for which the Percent Effect worked out at 2.7%. For `COc1ccc(NC2CCc3c2[nH]c(=O)n(C2CCCCC2)c3=O)cc1` (stereo not given), the Percent Effect amounted to 4.87%. The same measure for `Cc1ccc(C(=O)N(CCC#N)Cc2ccccn2)cc1C`: 3.78%; for `CCC(C(=O)NCc1ccncc1)N(c1cccc(Cl)c1)S(C)(=O)=O` (stereo not given): -13.5%.
